B1: PhoQ; a variant is named by its letters at X, in order, P23837 (parent)
chain: MKKLLRLFFPLSLRVRFLLATAAVVLVLSLAYGMVALIGYSVSFDKTTFRLLRGESNLFYTLAKWENNKLHVELPENIDKQSPTMTLIYDENGQLLWAQRDVPWLMKMIQPDWLKSNGFHEIEADVNDTSLLLSGDHSIQQQLQEVREDDDDAEMTHSVAVNVYPATSRMPKLTIVVVDTIPVELKSSYMVWSWFIYVLSANLLLVIPLLWVAAWWSLRPIEALAKEVRELEEHNRELLNPATTRELTSLVRNLNRLLKSERERYDKYRTTLTDLTHSLKTPLXXLQXXLRSLRSEKMSVSDAEPVMLEQISRISQQIGYYLHRASMRGGTLLSRELHPVAPLLDNLTSALNKVYQRKGVNISLDISPEISFVGEQNDFVEVMGNVLDNACKYCLEFVEISARQTDEHLYIVVEDDGPGIPLSKREVIFDRGQRVDTLRPGQGVGLAVAREITEQYEGKIVAGESMLGGARMEVIFGRQHSAPKDE

The results in this text go back to a collection of fitness landscapes (doi:10.1126/science.1257360).

Over roughly 140,000 sequences, “enrichment ratio after two sorts for PhoP signalling” has its median near 0; the highest 2% begin near 11. For the sample, the highest values were picked, then their nearest neighbours and some sequences at random.

Variants of B1 are the subject of this test. The test can be described thus: enrichment ratio after two sorts for PhoP signalling (ratio (wild type AVST 3.29)); higher = more functional. Particulars: with PhoP (E. coli).
NSPY: the enrichment ratio is no more than 0.25.

Take PHRW: the enrichment ratio was no more than 0.25.

On to NLYI, for which the enrichment ratio was no more than 0.25.

On to HIPQ, for which the enrichment ratio was no more than 0.25.

As for SEHH, the enrichment ratio is no more than 0.25.

For the variant NIQH, the enrichment ratio was no more than 0.25.

For the variant NTWT, the enrichment ratio was no more than 0.25.

Regarding PEAN, the enrichment ratio is no more than 0.25.

Take VIAY: the enrichment ratio was no more than 0.25.

In the case of PFVI, the enrichment ratio is no more than 0.25.

In the case of GNDM, the enrichment ratio was no more than 0.25.

Turning to GENQ, the enrichment ratio was no more than 0.25.

For SMMC, the enrichment ratio is 16.1.

Turning to SMMI, the enrichment ratio stood at 5.18.

With SMMS, the enrichment ratio worked out at 14.6.

With SMMW, the enrichment ratio is no more than 0.25.

As for DMMC, the enrichment ratio was no more than 0.25.

SMFC: the enrichment ratio is no more than 0.25.

On to DVQM, for which the enrichment ratio was no more than 0.25.

With PNYR, the enrichment ratio is no more than 0.25.

AGHK: the enrichment ratio is no more than 0.25.

In the case of HLLG, the enrichment ratio is no more than 0.25.

In the case of TDLI, the enrichment ratio turned out to be 16.1.

As to ADLA, the enrichment ratio was determined as 0.619.

Take AILI: the enrichment ratio was 1.77.

For the variant ADLT, the enrichment ratio is 11.3.

In the case of KDLI, the enrichment ratio was no more than 0.25.

As to AADK, the enrichment ratio is no more than 0.25.

In the case of AHLI, the enrichment ratio is 4.17.

With APLI, the enrichment ratio came to 0.336.

For ADLI, the enrichment ratio was found to be 16.8.

On to AALI, for which the enrichment ratio amounted to 11.9.

Turning to FDLI, the enrichment ratio was no more than 0.25.

With AILT, the enrichment ratio came to 6.15.

WYQF: the enrichment ratio was no more than 0.25.

For EELG, the enrichment ratio is no more than 0.25.

For IKSA, the enrichment ratio is no more than 0.25.

For the variant AVVT, the enrichment ratio stood at 0.37.

Regarding QMRR, the enrichment ratio is no more than 0.25.

As for ILWV, the enrichment ratio was no more than 0.25.

On to GWVK, for which the enrichment ratio was no more than 0.25.

Take ANDK: the enrichment ratio was no more than 0.25.

AYLI: the enrichment ratio amounted to 0.332.

ANLI: the enrichment ratio is 23.1.

PDDN: the enrichment ratio was no more than 0.25.

Take VNIK: the enrichment ratio was no more than 0.25.

TWLY: the enrichment ratio was no more than 0.25.

For IICF, the enrichment ratio is 0.792.

For the variant TICA, the enrichment ratio is 12.3.

On to TICV, for which the enrichment ratio was determined as 6.14.

TICI: the enrichment ratio worked out at 2.26.

With TICE, the enrichment ratio is no more than 0.25.

For TICS, the enrichment ratio is 13.

As for TICL, the enrichment ratio was found to be 1.53.

As to IKEC, the enrichment ratio is no more than 0.25.

For the variant LHYP, the enrichment ratio is no more than 0.25.

KVDK: the enrichment ratio is no more than 0.25.

GIFC: the enrichment ratio is no more than 0.25.

As to TNSK, the enrichment ratio was no more than 0.25.

As for MNSC, the enrichment ratio is no more than 0.25.

Take LNSS: the enrichment ratio was no more than 0.25.

For MNSS, the enrichment ratio came out at 0.46.

In the case of TNSR, the enrichment ratio is no more than 0.25.

In the case of TNSC, the enrichment ratio came out at 17.3.

For the variant TNCA, the enrichment ratio turned out to be 8.8.

TNSS: the enrichment ratio is 13.1.

Consider GISC, for which the enrichment ratio is 11.8.

As for TNSI, the enrichment ratio came to 15.8.

Take GITC: the enrichment ratio is 8.58.

Turning to IKVK, the enrichment ratio was no more than 0.25.

For the variant LLGD, the enrichment ratio was no more than 0.25.

For the variant MVLD, the enrichment ratio is no more than 0.25.

For RQIY, the enrichment ratio was no more than 0.25.

Consider GNSC, for which the enrichment ratio amounted to 12.1.

Turning to GTSC, the enrichment ratio was no more than 0.25.

As for GQSC, the enrichment ratio is no more than 0.25.

Turning to WNPE, the enrichment ratio was no more than 0.25.

Regarding EPTS, the enrichment ratio was no more than 0.25.

For the variant SQPA, the enrichment ratio was no more than 0.25.

In the case of YWCT, the enrichment ratio is no more than 0.25.

As for VFCT, the enrichment ratio was no more than 0.25.

Take HECT: the enrichment ratio worked out at 26.3.

On to EECT, for which the enrichment ratio is no more than 0.25.

As to NECT, the enrichment ratio worked out at 14.1.

Regarding TCCT, the enrichment ratio is 7.4.

On to IECT, for which the enrichment ratio worked out at 16.6.

Regarding QECT, the enrichment ratio amounted to 6.99.

For the variant VECT, the enrichment ratio is 12.

Take IQCT: the enrichment ratio is no more than 0.25.

Regarding HEAT, the enrichment ratio was no more than 0.25.

Turning to HELT, the enrichment ratio is no more than 0.25.

For the variant REDM, the enrichment ratio was no more than 0.25.

DVPV: the enrichment ratio was no more than 0.25.

MSTY: the enrichment ratio is 2.56.

For SPFN, the enrichment ratio was no more than 0.25.

Regarding ACHR, the enrichment ratio is no more than 0.25.

As to MCHQ, the enrichment ratio was no more than 0.25.

On to FMEW, for which the enrichment ratio is no more than 0.25.

ERFY: the enrichment ratio was no more than 0.25.

Regarding LRPR, the enrichment ratio is no more than 0.25.

On to LISC, for which the enrichment ratio is no more than 0.25.

As for HMCL, the enrichment ratio came to 2.41.

Consider SWMT, for which the enrichment ratio is no more than 0.25.

Regarding SEMT, the enrichment ratio was determined as 20.

For the variant KYMT, the enrichment ratio was no more than 0.25.

STLA: the enrichment ratio was 10.9.

Regarding STLT, the enrichment ratio was determined as 12.3.

Turning to SIMT, the enrichment ratio is 7.68.

Turning to SQMT, the enrichment ratio came out at 22.7.

Consider STMT, for which the enrichment ratio was 16.6.

Consider SRMT, for which the enrichment ratio was 0.372.

As to SPLT, the enrichment ratio is no more than 0.25.

Consider QEMT, for which the enrichment ratio came out at 5.12.

In the case of SLMT, the enrichment ratio is no more than 0.25.

Regarding INDV, the enrichment ratio was no more than 0.25.

As for LNTQ, the enrichment ratio is no more than 0.25.

For PDCH, the enrichment ratio is no more than 0.25.

Take PGNF: the enrichment ratio was no more than 0.25.

Regarding DWKT, the enrichment ratio is no more than 0.25.

EFCG: the enrichment ratio is no more than 0.25.

For the variant KSIH, the enrichment ratio is no more than 0.25.

With KPAG, the enrichment ratio is no more than 0.25.

For the variant LQSG, the enrichment ratio was no more than 0.25.

For EPRQ, the enrichment ratio was no more than 0.25.

Take TQPT: the enrichment ratio is no more than 0.25.

Turning to WMMI, the enrichment ratio was no more than 0.25.

Regarding IPNH, the enrichment ratio is no more than 0.25.

Regarding PVYK, the enrichment ratio is no more than 0.25.

With KAQM, the enrichment ratio is no more than 0.25.

Take SMGM: the enrichment ratio amounted to 5.78.

As for SMQM, the enrichment ratio was 20.4.

As for LAQM, the enrichment ratio was no more than 0.25.

TLQM: the enrichment ratio turned out to be 15.4.

As to TQQM, the enrichment ratio stood at 17.5.

Regarding SGQK, the enrichment ratio is no more than 0.25.

As to SGQM, the enrichment ratio was 14.7.

As to FQQM, the enrichment ratio was no more than 0.25.

Consider SMRM, for which the enrichment ratio is no more than 0.25.

Regarding DWQM, the enrichment ratio was no more than 0.25.

In the case of RGQM, the enrichment ratio is no more than 0.25.

For IDFL, the enrichment ratio is no more than 0.25.

Consider SWLW, for which the enrichment ratio was no more than 0.25.

Regarding FYKC, the enrichment ratio was no more than 0.25.

FEKG: the enrichment ratio is no more than 0.25.

For DDSK, the enrichment ratio was no more than 0.25.

RTPK: the enrichment ratio is no more than 0.25.

Regarding TQKM, the enrichment ratio was no more than 0.25.

For the variant MGAV, the enrichment ratio worked out at 5.2.

For SRQM, the enrichment ratio is no more than 0.25.

On to SCQM, for which the enrichment ratio came out at 30.8.

In the case of FSQM, the enrichment ratio is no more than 0.25.

As for SPQM, the enrichment ratio was no more than 0.25.

For TTQM, the enrichment ratio was found to be 12.5.

For KYQM, the enrichment ratio was no more than 0.25.

Consider KSQM, for which the enrichment ratio is no more than 0.25.

On to STQM, for which the enrichment ratio turned out to be 12.8.

Regarding LTQM, the enrichment ratio is no more than 0.25.

On to TSQM, for which the enrichment ratio is 24.

Regarding YTQM, the enrichment ratio was no more than 0.25.

Turning to FCQM, the enrichment ratio is no more than 0.25.

As for RPSF, the enrichment ratio is no more than 0.25.

As to GPMM, the enrichment ratio was no more than 0.25.

For the variant AHKW, the enrichment ratio was no more than 0.25.

For the variant PCPS, the enrichment ratio is no more than 0.25.

Take AQDI: the enrichment ratio is no more than 0.25.

As to SLQM, the enrichment ratio came to 7.14.

Regarding SAQM, the enrichment ratio is 8.97.

As for SQQM, the enrichment ratio came to 15.9.

In the case of HIPP, the enrichment ratio is no more than 0.25.

Take TDCL: the enrichment ratio amounted to 1.96.

Consider KHNK, for which the enrichment ratio was no more than 0.25.

As for YPTR, the enrichment ratio was no more than 0.25.

With YCAA, the enrichment ratio was no more than 0.25.

With QASN, the enrichment ratio was 11.4.

On to QRSG, for which the enrichment ratio was no more than 0.25.

With QRSN, the enrichment ratio is no more than 0.25.

As to FVSN, the enrichment ratio was no more than 0.25.

KASG: the enrichment ratio is no more than 0.25.

As for QASG, the enrichment ratio was found to be 17.4.

With FFSN, the enrichment ratio was no more than 0.25.

For QGSN, the enrichment ratio stood at 20.2.

In the case of NASN, the enrichment ratio is no more than 0.25.

For GMMP, the enrichment ratio was no more than 0.25.

Take DWWS: the enrichment ratio is no more than 0.25.

For RCNY, the enrichment ratio was no more than 0.25.

On to NNFP, for which the enrichment ratio was no more than 0.25.

Take QNYN: the enrichment ratio was no more than 0.25.

Take NSYV: the enrichment ratio is no more than 0.25.

Take AVPN: the enrichment ratio is no more than 0.25.

FCMQ: the enrichment ratio was found to be 1.02.

As to QVDG, the enrichment ratio came to 30.4.

Consider YTDG, for which the enrichment ratio was no more than 0.25.

Turning to TSDG, the enrichment ratio was 0.59.

Take QSDG: the enrichment ratio was 11.8.

For the variant QTDG, the enrichment ratio turned out to be 13.5.

Take FFDG: the enrichment ratio is no more than 0.25.

For the variant TVDG, the enrichment ratio is no more than 0.25.

As to FTDG, the enrichment ratio was no more than 0.25.

KSDG: the enrichment ratio was no more than 0.25.

For QGDG, the enrichment ratio came to 11.8.

For the variant PVDG, the enrichment ratio was no more than 0.25.

FCDG: the enrichment ratio is no more than 0.25.
